PubChem BioAssay (NCATS)
Inconclusive results are not listed. Entries that show only a call come without a potency. Calls of active or inactive are those of the source. Calls follow the shape of the dose curve; as a rule, active = well fitted curve in the direction sought with a large enough effect; inconclusive = small, poorly fitted or top-dose-only effect, or another doubt; inactive = no such curve, though single readings can be large; an effect the other way counts as inactive or inconclusive.

What was measured:
[1] = qHTS to identify inhibitors of the type 1 interferon - major histocompatibility complex class I in skeletal muscle: primary screen against the NCATS Pharmaceutical Collection (AID 1347407);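 also: luminescence of HiBiT knocked into endogenous HLA-B as interferon-induced MHC class I level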; also: potency is read from the fitted curve at half-maximal effect
How it was run: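 Immortalized human myoblasts (C25cl48) with HiBiT knocked into endogenous HLA-B*08:01 were stimulated with 4.0 ng/ml IFN-beta and treated with compounds ([…] top 46 uM) for 24 hrs at 37 C. HiBiT lytic luminescence read.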

[2] = target: Protein phosphatase 1D (Homo sapiens) (UniProt O15297); assay: RapidFire Mass Spectrometry qHTS Assay for Modulators of WT P53-Induced Phosphatase 1 (WIP1) (AID 1347424);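 also: amount of dephosphorylated VEPPL-S-QETFS peptide product formed by WIP1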; also: potency is read from the fitted curve at half-maximal effect
Sequence of Protein phosphatase 1D (Homo sapiens) (O15297 whole entry, looked up): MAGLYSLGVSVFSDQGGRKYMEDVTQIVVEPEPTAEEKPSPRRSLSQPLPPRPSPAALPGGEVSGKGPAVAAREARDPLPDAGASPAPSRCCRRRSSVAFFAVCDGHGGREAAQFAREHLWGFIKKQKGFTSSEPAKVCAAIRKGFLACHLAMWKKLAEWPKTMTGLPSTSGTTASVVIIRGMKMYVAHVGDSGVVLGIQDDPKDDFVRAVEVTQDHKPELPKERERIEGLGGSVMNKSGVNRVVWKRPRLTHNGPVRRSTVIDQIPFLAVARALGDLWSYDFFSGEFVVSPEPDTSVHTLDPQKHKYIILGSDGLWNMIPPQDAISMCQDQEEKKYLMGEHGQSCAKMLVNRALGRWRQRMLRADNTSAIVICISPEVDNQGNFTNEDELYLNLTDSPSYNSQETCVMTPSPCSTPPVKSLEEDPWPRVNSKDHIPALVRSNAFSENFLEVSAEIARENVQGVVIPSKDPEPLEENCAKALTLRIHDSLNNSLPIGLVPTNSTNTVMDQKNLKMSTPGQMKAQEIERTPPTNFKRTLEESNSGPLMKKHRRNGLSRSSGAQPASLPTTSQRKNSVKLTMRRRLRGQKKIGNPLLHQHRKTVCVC
How it was run: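 RapidFire mass spectrometry measured dephosphorylated peptide after 5 min room-temperature reaction of 2 uM VEPPL-pS-QETFS with 10 nM WIP1 (50 mM Tris-HCl pH 7.5, 30 mM MgCl2, 0.1 mM EGTA, BSA), following 1 hr compound preincubation; 1 uM isotope-labelled product standard.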

[3] = qHTS for inhibitors of adenylyl cyclases using a fission yeast platform: a pilot screen against the NCATS LOPAC library (AID 1347410)
How it was run: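 S. pombe CHP2027 (AC9-GNAS-PDE4D2) carrying PKA-repressed fbp1-GFP, incubated 18 h at 30C in EMM with LOPAC compounds at up to 57 uM. GFP gain-of-signal read by laser scanning cytometry; DMSO negative control.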

SMILES	Potency [1]	Potency [2]	outcome [3]
Oc1cc(Cl)ccc1Oc1ccc(Cl)cc1Cl	inactive	inactive	–
COC[C@@H](NC(C)=O)C(=O)NCc1ccccc1	inactive	inactive	–
CC1OC(C)OC(C)O1 (configuration not stated)	inactive	inactive	–
C=C1CC[C@@]2(O)[C@H]3Cc4ccc(O)c5c4[C@@]2(CCN3CC2CC2)[C@H]1O5	inactive	inactive	–
CN1C(=S)CN=C(c2ccccc2)c2cc(Cl)ccc21	inactive	inactive	–
O=c1[nH]c2ccccc2n1CCCN1CCC(n2c(=O)[nH]c3cc(Cl)ccc32)CC1	inactive	inactive	inactive
C[C@]12CCC(=O)C(O)=C1CC[C@@H]1[C@@H]2CC[C@]2(C)C(=O)CC[C@@H]12	inactive	inactive	–
NP(N)(=O)NC(=O)c1ccc(F)cc1	inactive	inactive	–
C=CCN1CC[C@]23c4c5ccc(O)c4O[C@H]2C(=O)CC[C@@]3(O)[C@H]1C5	inactive	inactive	–
N[C@@H](Cc1ccc(Oc2cc(I)c(O)c(I)c2)c(I)c1)C(=O)O	inactive	12.6 µM (active)	–
CC(C)CC(N(C)C)C1(c2ccc(Cl)cc2)CCC1 (configuration not stated)	inactive	inactive	–
Cc1ccc(-c2nc3ccc(C)cn3c2CC(=O)N(C)C)cc1	inactive	inactive	–
CCN(CC)CCN1C(=O)CN=C(c2ccccc2F)c2cc(Cl)ccc21	inactive	inactive	–
O=[N+]([O-])c1cc([As](=O)(O)O)ccc1O	inactive	inactive	–
C=C1C[C@@H]2[C@H](CC[C@]3(C)C(=O)CC[C@@H]23)[C@@]2(C)C=CC(=O)C=C12	inactive	inactive	–
C[C@H]1O[C@@H](O[C@H]2[C@@H](O)C[C@H](O[C@H]3[C@@H](O)C[C@H](O[C@H]4CC[C@@]5(C)[C@H](CC[C@@H]6[C@@H]5CC[C@]5(C)[C@@H](C7=CC(=O)OC7)CC[C@]65O)C4)O[C@@H]3C)O[C@@H]2C)C[C@H](O)[C@@H]1O	0.0264 µM (active)	inactive	–
Oc1ccccc1-c1ccccc1	inactive	inactive	–
CCOP(=S)(OCC)Oc1cc(C)nc(C(C)C)n1	inactive	inactive	–
CC[N+]1(C)CCCC(OC(=O)C(O)(c2ccccc2)c2ccccc2)C1 (configuration not stated)	inactive	inactive	–
Cn1cc(C2=C(c3cn(C4CCN(Cc5ccccn5)CC4)c4ccccc34)C(=O)NC2=O)c2ccccc21	inactive	inactive	–
CC(C)(C)CC(C)(C)c1ccc(O)cc1	inactive	inactive	–
Clc1cccc(N2CCNCC2)c1	inactive	inactive	–
Clc1ccc(CCC(Cn2ccnc2)Sc2c(Cl)cccc2Cl)cc1 (configuration not stated)	inactive	inactive	–
COc1ccc2c(c1OC)CN1CCc3cc4c(cc3C1C2)OCO4 (configuration not stated)	inactive	inactive	–
C=C(C)[C@H]1Cc2c(ccc3c2O[C@@H]2COc4cc(OC)c(OC)cc4[C@@H]2C3=O)O1	–	inactive	–
c1ccc2c(c1)Nc1ccccc1S2	inactive	inactive	–

SMILES	Potency [1]	Potency [2]	outcome [3]
CCN(CC)C(=O)N[C@@H]1C=C2c3cccc4[nH]cc(c34)C[C@@H]2N(C)C1	inactive	inactive	–
O=c1[nH]c2ccccc2n1C1CCN(CCCC(c2ccc(F)cc2)c2ccc(F)cc2)CC1	–	inactive	inactive
O=C(NC(O)C(Cl)(Cl)Cl)NC(O)C(Cl)(Cl)Cl (configuration not stated)	inactive	inactive	–
COc1ccc(Cc2nccc3cc(OC)c(OC)cc23)cc1OC	inactive	inactive	–
CCCC(C)(COC(N)=O)COC(=O)NC(C)C (configuration not stated)	inactive	inactive	–
Oc1ccc(Cl)cc1Cc1ccccc1	inactive	inactive	–
Clc1ccc(COC(Cn2ccnc2)c2ccc(Cl)cc2Cl)cc1 (configuration not stated)	–	inactive	–
COC[C@H]1OC(=O)c2coc3c2[C@@]1(C)C1=C(C3=O)C2CCC(=O)[C@@]2(C)C[C@H]1OC(C)=O (some centres not stated)	–	–	inactive
O=c1oc2ccccc2c(O)c1C(CC(O)c1ccc(-c2ccc(Br)cc2)cc1)c1ccccc1 (configuration not stated)	inactive	8.91 µM (active)	–
CCC(C(N)=O)N1CCCC1=O (configuration not stated)	inactive	inactive	–
C[C@]12CC[C@H]3[C@@H](CCC4=CC(=O)CC[C@@H]43)[C@@H]1CC[C@@H]2OC(=O)CCc1ccccc1	inactive	inactive	–
O=C1CC[C@@]2(O)[C@H]3Cc4ccc(O)c5c4[C@@]2(CCN3CC2CC2)[C@H]1O5	–	inactive	–
OCCOc1ccccc1	inactive	inactive	–
FC(F)(F)c1cccc(C2=CCN(CCc3ccc4ccccc4c3)CC2)c1	inactive	inactive	–
N[C@@H]1C[C@H]1c1ccccc1	inactive	inactive	–
CN1CCN(C(=O)O[C@H]2c3nccnc3C(=O)N2c2ccc(Cl)cn2)CC1	inactive	inactive	–
O=P1(NCCCl)OCCCN1CCCl (configuration not stated)	inactive	inactive	–
C[C@]12C/C(=C/O)C(=O)C[C@@H]1CC[C@@H]1[C@@H]2CC[C@@]2(C)[C@H]1CC[C@]2(C)O	–	inactive	–
CCC(COC(=O)c1cc(OC)c(OC)c(OC)c1)(c1ccccc1)N(C)C (configuration not stated)	inactive	inactive	–
CCOC(=O)C1(c2ccccc2)CCN(CCC(C#N)(c2ccccc2)c2ccccc2)CC1	inactive	inactive	–
Fc1ccc(C(OCCN2CCN(CCCc3ccccc3)CC2)c2ccc(F)cc2)cc1	–	inactive	inactive
CCC(=O)C(CC(C)N(C)C)(c1ccccc1)c1ccccc1 (configuration not stated)	–	inactive	–
Cc1ccc2c(c1)C1CN(C)CCC1N2 (configuration not stated)	inactive	inactive	–
CCN(C(C)=O)c1cccc(-c2ccnc3c(C#N)cnn23)c1	inactive	inactive	–
Oc1cccc2cccnc12	inactive	inactive	–
